# Experiments:
# Assay in all cases: DAPPL (digital affinity profiling via proximity ligation, sequencing); 10 mM Tris-HCl pH 7.5, 50 mM NaCl, 1 mM DTT, 4% glycerol, room temperature, 30 min; GST-TFs on glutathione beads, 16-mer random dsDNA library, 0.1% formaldehyde crosslink after washing; high values mean tight binding
# [1] = target: T1, FLI1 (Homo sapiens, UniProt Q01543 1-452); conditions: protein: recombinant; tags: N-terminal GST; dsDNA, one strand shown
# T1 sequence: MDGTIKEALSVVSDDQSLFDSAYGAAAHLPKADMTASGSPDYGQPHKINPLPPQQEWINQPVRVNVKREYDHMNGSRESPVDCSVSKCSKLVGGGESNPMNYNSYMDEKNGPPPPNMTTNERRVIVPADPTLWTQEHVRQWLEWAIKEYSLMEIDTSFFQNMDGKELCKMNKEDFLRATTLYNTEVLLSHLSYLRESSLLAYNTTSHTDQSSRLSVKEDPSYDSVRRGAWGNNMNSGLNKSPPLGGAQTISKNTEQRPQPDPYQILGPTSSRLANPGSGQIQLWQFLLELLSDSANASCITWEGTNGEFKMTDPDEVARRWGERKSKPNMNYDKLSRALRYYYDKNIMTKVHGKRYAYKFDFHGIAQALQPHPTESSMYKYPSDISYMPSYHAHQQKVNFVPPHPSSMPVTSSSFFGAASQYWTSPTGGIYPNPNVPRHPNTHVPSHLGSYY
# Outline: (§1)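 Human transcription factors carrying a GST fusion were produced in yeast, bound to glutathione beads, tagged with DNA barcodes and pooled together with a tag-only sample. Each pool was held with 200 nmole of a random double-stranded 16-mer DNA library in Tris/NaCl/DTT/glycerol buffer for 30 min at room temperature, then washed, crosslinked in 0.1% formaldehyde, proximity-ligated with BsaI/T4 ligase (1 h, 37 °C), PCR-amplified and sequenced on an Illumina NextSeq500. Binding signal is the read frequency of each hexamer for a given factor divided by its frequency in the tag-only sample.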
# [2] = target: T2, ELK1 (Homo sapiens, UniProt P19419 1-428); conditions: protein: recombinant; tags: N-terminal GST; dsDNA, one strand shown
# T2 sequence: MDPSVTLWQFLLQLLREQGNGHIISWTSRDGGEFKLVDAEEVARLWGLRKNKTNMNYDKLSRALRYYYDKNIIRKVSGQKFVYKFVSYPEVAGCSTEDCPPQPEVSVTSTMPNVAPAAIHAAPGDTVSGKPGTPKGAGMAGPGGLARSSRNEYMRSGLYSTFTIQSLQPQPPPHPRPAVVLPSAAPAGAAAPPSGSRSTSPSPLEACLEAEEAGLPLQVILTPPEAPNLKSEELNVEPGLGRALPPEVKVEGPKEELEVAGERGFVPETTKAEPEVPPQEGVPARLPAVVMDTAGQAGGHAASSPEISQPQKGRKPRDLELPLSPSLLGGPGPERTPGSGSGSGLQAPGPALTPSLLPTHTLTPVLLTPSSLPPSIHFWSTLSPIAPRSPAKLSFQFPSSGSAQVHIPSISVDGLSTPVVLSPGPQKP
# Outline: as §1
# [3] = target: T3, GABPA (Homo sapiens, UniProt Q06546 1-454); conditions: protein: recombinant; tags: N-terminal GST; dsDNA, one strand shown
# T3 sequence: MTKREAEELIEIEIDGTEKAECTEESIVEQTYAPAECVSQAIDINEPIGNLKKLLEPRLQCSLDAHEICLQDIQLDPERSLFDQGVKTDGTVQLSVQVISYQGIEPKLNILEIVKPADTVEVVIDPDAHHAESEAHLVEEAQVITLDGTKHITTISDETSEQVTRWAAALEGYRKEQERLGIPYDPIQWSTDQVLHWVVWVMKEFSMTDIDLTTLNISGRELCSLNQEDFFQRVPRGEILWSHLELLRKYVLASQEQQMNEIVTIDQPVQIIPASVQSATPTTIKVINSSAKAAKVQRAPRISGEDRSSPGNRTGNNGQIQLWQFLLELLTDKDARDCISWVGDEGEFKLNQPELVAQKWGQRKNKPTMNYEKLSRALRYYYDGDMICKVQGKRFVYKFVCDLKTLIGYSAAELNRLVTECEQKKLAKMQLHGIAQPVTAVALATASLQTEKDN
# Outline: as §1
# [4] = target: T4, ERG (Homo sapiens, UniProt P11308 1-479); conditions: protein: recombinant; tags: N-terminal GST; dsDNA, one strand shown
# T4 sequence: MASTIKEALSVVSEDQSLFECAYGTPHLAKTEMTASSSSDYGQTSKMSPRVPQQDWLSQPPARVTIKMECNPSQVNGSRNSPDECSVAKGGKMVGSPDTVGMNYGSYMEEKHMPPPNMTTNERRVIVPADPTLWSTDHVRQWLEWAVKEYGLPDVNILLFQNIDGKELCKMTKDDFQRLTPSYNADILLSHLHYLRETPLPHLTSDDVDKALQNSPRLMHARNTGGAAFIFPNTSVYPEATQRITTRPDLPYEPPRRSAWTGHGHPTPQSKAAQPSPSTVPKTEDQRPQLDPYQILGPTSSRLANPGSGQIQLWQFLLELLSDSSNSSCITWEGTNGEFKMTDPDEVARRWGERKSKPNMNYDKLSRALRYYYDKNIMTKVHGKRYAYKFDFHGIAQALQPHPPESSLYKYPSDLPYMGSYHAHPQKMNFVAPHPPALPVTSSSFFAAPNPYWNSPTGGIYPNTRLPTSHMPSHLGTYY
# Outline: as §1
# [5] = target: ELF1 (Homo sapiens, UniProt P32519 1-619); conditions: protein: recombinant; tags: N-terminal GST; dsDNA, one strand shown
# Chain of ELF1 (P32519 whole entry): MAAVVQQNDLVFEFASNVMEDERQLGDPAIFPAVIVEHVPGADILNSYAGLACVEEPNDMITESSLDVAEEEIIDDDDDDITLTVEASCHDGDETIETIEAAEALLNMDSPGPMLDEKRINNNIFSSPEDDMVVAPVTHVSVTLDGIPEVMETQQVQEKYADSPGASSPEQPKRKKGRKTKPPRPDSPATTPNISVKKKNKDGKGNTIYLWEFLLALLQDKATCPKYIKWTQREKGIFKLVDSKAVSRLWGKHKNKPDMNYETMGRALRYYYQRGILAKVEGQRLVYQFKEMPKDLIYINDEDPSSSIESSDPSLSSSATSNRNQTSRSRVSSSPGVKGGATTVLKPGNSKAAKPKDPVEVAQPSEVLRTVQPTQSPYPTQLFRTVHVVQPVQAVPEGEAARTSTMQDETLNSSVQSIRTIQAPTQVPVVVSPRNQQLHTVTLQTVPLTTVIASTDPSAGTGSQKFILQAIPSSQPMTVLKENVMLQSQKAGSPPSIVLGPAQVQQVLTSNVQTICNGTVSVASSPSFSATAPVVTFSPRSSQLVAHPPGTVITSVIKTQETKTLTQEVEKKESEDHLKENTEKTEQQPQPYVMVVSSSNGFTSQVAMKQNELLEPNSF
# Outline: as §1
# [6] = target: T5, EHF (Homo sapiens, UniProt Q9NZC4 1-300); conditions: protein: recombinant; tags: N-terminal GST; dsDNA, one strand shown
# T5 sequence: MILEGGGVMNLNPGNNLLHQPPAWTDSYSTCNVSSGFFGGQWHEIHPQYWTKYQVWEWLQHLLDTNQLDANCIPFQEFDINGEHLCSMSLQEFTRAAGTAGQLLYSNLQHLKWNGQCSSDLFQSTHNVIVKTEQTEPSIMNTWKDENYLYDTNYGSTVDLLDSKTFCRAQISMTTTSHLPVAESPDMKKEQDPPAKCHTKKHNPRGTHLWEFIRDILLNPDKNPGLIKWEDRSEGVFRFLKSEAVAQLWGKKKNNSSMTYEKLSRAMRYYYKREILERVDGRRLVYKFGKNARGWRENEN
# Outline: as §1
# [7] = target: SPI1 (Homo sapiens, UniProt P17947 1-270); conditions: protein: recombinant; tags: N-terminal GST; dsDNA, one strand shown
# Outline: as §1
# [8] = target: SPIB (Homo sapiens, UniProt Q01892 1-262); conditions: protein: recombinant; tags: N-terminal GST; dsDNA, one strand shown
# Chain of SPIB (Q01892 whole entry): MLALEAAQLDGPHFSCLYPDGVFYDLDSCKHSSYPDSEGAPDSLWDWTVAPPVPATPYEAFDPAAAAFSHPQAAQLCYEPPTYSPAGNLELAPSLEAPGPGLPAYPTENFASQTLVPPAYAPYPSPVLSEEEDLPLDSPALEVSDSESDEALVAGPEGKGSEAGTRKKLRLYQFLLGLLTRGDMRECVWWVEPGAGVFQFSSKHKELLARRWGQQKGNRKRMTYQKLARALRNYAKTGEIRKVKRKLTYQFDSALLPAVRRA
# Outline: as §1
# [9] = target: T6, ELK3 (Homo sapiens, UniProt P41970 1-407); conditions: protein: recombinant; tags: N-terminal GST; dsDNA, one strand shown
# T6 sequence: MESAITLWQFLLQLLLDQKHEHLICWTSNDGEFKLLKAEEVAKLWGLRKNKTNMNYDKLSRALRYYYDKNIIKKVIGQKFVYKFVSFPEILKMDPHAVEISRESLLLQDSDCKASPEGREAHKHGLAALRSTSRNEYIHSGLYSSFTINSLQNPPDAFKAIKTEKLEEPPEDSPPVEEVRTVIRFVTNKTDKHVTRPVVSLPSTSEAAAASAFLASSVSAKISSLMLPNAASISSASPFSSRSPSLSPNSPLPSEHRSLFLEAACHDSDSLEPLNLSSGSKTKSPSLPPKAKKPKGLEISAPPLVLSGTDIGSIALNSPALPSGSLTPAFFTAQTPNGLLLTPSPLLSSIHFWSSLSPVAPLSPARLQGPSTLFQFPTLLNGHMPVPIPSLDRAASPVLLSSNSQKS
# Outline: as §1
# [10] = target: T7, FEV (Homo sapiens, UniProt Q99581 1-238); conditions: protein: recombinant; tags: N-terminal GST; dsDNA, one strand shown
# T7 sequence: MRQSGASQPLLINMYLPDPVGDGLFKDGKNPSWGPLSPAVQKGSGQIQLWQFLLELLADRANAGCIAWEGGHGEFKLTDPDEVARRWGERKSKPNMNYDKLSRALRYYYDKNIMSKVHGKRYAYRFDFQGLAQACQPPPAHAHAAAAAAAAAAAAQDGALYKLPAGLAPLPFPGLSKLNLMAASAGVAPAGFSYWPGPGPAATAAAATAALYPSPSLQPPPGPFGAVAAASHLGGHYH
# Outline: as §1
# [11] = target: ETV5 (Homo sapiens, UniProt P41161 1-510); conditions: protein: recombinant; tags: N-terminal GST; dsDNA, one strand shown
# Chain of ETV5 (P41161 whole entry): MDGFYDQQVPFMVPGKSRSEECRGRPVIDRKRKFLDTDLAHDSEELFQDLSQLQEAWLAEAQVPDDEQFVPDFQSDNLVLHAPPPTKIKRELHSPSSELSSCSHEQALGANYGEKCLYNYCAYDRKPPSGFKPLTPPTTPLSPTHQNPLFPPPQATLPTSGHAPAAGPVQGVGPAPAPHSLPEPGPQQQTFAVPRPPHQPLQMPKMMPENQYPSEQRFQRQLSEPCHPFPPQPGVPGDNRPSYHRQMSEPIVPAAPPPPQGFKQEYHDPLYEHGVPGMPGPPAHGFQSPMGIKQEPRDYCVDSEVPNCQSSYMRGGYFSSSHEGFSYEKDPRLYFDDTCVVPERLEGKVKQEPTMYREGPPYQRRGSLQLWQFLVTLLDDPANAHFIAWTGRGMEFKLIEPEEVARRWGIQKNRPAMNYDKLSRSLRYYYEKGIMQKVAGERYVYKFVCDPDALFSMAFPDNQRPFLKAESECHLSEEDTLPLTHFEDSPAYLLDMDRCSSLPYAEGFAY
# Outline: as §1
# [12] = target: HSF1 (Homo sapiens, UniProt Q00613 1-529); conditions: protein: recombinant; tags: N-terminal GST; chain copies: 3; dsDNA, one strand shown
# Chain of HSF1 (Q00613 whole entry): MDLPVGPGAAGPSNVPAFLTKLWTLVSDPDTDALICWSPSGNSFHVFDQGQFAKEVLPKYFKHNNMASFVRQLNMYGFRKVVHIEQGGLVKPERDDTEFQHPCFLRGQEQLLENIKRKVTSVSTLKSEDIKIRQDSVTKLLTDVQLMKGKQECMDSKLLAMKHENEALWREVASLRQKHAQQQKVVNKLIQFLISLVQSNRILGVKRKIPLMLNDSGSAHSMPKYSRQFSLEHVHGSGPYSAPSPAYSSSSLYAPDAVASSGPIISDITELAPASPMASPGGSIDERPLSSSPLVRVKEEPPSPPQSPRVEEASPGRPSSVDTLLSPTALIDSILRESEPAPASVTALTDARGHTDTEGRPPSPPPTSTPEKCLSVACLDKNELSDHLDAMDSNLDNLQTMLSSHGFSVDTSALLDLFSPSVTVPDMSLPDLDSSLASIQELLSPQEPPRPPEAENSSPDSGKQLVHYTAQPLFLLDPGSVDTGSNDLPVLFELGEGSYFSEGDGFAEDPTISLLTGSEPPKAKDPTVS
# Outline: as §1
# [13] = target: T8, SPIC (Homo sapiens, UniProt Q8N5J4 1-248); conditions: protein: recombinant; tags: N-terminal GST; dsDNA, one strand shown
# T8 sequence: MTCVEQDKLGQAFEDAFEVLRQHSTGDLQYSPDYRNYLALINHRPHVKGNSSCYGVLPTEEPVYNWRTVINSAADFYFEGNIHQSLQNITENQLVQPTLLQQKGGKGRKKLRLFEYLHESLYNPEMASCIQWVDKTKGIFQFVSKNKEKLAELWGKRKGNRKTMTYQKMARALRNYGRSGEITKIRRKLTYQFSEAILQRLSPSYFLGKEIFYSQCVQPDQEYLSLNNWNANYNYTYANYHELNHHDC
# Outline: as §1
# [14] = target: ELF4 (Homo sapiens, UniProt Q99607 1-663); conditions: protein: recombinant; tags: N-terminal GST; dsDNA, one strand shown
# Chain of ELF4 (Q99607 whole entry): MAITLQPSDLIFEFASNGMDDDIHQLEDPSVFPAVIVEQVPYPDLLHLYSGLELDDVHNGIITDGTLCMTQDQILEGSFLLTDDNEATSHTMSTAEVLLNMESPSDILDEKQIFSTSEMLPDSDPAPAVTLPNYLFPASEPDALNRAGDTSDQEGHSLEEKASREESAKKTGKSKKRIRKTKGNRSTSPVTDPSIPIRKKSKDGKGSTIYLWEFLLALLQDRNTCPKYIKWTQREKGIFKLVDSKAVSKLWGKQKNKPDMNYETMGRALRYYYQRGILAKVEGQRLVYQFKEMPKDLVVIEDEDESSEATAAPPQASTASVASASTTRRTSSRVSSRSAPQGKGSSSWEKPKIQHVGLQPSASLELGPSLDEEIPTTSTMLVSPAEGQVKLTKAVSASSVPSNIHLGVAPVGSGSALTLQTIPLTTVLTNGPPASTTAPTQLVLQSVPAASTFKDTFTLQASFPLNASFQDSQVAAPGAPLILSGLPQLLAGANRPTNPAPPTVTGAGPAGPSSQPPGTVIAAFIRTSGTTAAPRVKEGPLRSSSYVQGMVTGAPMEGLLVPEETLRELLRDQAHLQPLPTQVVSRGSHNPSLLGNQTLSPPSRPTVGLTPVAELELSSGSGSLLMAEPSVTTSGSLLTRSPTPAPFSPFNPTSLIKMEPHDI
# Outline: as §1
# [15] = target: T9, ELK4 (Homo sapiens, UniProt P28324-2 1-405); conditions: protein: recombinant; tags: N-terminal GST; dsDNA, one strand shown
# T9 sequence: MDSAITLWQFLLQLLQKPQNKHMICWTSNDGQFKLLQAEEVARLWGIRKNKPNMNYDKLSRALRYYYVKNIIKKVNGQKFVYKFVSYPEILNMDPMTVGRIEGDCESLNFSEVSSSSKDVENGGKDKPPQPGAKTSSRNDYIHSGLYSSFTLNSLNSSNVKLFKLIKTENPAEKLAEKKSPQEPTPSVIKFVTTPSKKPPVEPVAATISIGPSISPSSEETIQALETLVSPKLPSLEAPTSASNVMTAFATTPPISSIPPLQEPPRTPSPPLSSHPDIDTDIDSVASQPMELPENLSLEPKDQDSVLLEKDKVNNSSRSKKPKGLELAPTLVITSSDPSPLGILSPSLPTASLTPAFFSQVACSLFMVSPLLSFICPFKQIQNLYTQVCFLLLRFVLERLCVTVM
# Outline: as §1
# [16] = target: T10, ELF3 (Homo sapiens, UniProt P78545 1-371); conditions: protein: recombinant; tags: N-terminal GST; dsDNA, one strand shown
# T10 sequence: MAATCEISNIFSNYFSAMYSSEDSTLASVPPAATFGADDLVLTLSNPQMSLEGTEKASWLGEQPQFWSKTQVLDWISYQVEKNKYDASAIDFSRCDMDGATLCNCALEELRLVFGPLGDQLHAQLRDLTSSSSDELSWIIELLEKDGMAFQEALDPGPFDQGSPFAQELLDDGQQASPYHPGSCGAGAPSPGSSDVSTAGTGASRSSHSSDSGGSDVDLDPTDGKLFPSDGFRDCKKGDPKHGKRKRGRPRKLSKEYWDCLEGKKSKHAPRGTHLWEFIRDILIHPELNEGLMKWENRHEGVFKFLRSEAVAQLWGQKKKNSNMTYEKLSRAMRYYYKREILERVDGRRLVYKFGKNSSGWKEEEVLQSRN
# Outline: as §1
# [17] = target: CRX (Homo sapiens, UniProt O43186 1-299); conditions: protein: recombinant; tags: N-terminal GST; dsDNA, one strand shown
# Chain of CRX (O43186 whole entry): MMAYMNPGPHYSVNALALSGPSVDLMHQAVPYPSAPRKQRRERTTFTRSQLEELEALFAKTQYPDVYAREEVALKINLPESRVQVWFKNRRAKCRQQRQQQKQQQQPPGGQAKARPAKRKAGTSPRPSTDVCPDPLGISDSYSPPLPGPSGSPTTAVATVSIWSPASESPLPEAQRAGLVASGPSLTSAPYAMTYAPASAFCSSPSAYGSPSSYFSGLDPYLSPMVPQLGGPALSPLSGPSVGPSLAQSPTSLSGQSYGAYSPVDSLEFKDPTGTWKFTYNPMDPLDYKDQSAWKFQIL
# Outline: as §1
# [18] = target: ETV1 (Homo sapiens, UniProt P50549 1-477); conditions: protein: recombinant; tags: N-terminal GST; dsDNA, one strand shown
# Chain of ETV1 (P50549 whole entry): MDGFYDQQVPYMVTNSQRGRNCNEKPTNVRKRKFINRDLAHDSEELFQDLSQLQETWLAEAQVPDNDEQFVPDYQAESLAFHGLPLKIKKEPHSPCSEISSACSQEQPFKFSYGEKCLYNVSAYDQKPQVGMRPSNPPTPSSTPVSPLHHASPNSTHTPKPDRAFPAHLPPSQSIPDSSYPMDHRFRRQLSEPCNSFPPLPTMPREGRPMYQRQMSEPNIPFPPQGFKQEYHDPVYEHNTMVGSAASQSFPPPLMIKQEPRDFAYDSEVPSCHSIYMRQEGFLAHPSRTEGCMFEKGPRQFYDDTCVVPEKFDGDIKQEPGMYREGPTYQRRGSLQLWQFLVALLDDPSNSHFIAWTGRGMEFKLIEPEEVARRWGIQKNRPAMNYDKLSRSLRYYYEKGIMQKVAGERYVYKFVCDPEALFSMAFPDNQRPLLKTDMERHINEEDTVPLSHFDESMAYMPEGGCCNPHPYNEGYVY
# Outline: as §1
sequence,measurement,setting,value
CTTGGC,binding signal,[1],"1.19 fold enrichment (6-mer frequency, TF over GST control)"
same,binding signal,[2],"1.23 fold enrichment (6-mer frequency, TF over GST control)"
same,binding signal,[3],"1.25 fold enrichment (6-mer frequency, TF over GST control)"
same,binding signal,[4],"1.12 fold enrichment (6-mer frequency, TF over GST control)"
same,binding signal,[5],"1.14 fold enrichment (6-mer frequency, TF over GST control)"
same,binding signal,[6],"1.22 fold enrichment (6-mer frequency, TF over GST control)"
same,binding signal,[7],"1.18 fold enrichment (6-mer frequency, TF over GST control)"
same,binding signal,[8],"1.2 fold enrichment (6-mer frequency, TF over GST control)"
same,binding signal,[9],"1.18 fold enrichment (6-mer frequency, TF over GST control)"
same,binding signal,[10],"1.24 fold enrichment (6-mer frequency, TF over GST control)"
same,binding signal,[11],"1.1 fold enrichment (6-mer frequency, TF over GST control)"
same,binding signal,[12],"1.03 fold enrichment (6-mer frequency, TF over GST control)"
same,binding signal,[13],"1.14 fold enrichment (6-mer frequency, TF over GST control)"
same,binding signal,[14],"1.21 fold enrichment (6-mer frequency, TF over GST control)"
same,binding signal,[15],"1.42 fold enrichment (6-mer frequency, TF over GST control)"
same,binding signal,[16],"1.19 fold enrichment (6-mer frequency, TF over GST control)"
same,binding signal,[17],"1.03 fold enrichment (6-mer frequency, TF over GST control)"
same,binding signal,[18],"1.15 fold enrichment (6-mer frequency, TF over GST control)"

# From article PMC7862700, “An all-to-all approach to the identification of sequence-specific readers for epigenetic DNA modifications on cytosine”
